Four molecules from PubChem BioAssay can be followed below.

Assay [1] relates to Wnt5a (protein binding on small-molecule microarray). In words: Wnt5a binders on small-molecule microarray, primary screen, biophysical, 635/667 nm fluorescence (AID 1142).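 Further: fluorescence read at 667 nm with signal to noise per printed feature.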 To be noted: 635 nm fluorescence, higher = more signal.
The nature of assay [2]: cell viability in Huh7 cells, primary screen, cytotoxicity control for HCV replication inhibitor project, CellTiter-Glo luminescence, basal, 48 h (AID 1143).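 Further: Huh7 hepatoma cells carrying a hepatitis C replication reporter with no stimulus; test concentration not given here.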 To be noted: Huh7 HCV replicon, higher = more signal, called active from +8 up or from −8 down. (In general: Cellular ATP, detected with luciferase, serves as a proxy for viable cell number.)
Assay [3] is described as follows: P. aeruginosa biofilm formation inhibitors, primary screen, PAO1 strain, BacTiter-Glo luminescence, LB-PBS (AID 1144). To be noted: 12 h, higher = more signal.
The nature of assay [4]: CREB reporter modulators without forskolin, primary screen, cell-based, PC12, CRE-LacZ reporter, unstimulated (AID 1145). To be noted: no forskolin, luminescence, 4.5 h, higher = more signal, called active from +8 up or from −8 down.
Assay [5] can be described thus: CREB reporter modulators under forskolin, primary screen, cell-based, PC12, CRE-LacZ reporter, forskolin-stimulated (AID 1146).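 Further: PC12 cells with 6xCRE LacZ reporter stimulated by forskolin 10 µM; beta-galactosidase reporter signal reflecting CREB driven transcription.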 To be noted: luminescence, 4.5 h, higher = more signal, called active from +8 up or from −8 down.
The target of assay [6] is Streptavidin (Streptomyces avidinii) (UniProt P22629). In words: streptavidin binders on small-molecule microarray, primary screen, artefact control for SMM compound annotation, biophysical, 635/667 nm fluorescence (AID 1147).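 Further: signal reflects streptavidin binding to arrayed compounds as a control protein.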 To be noted: streptavidin binding, higher = more signal.
Streptavidin (Streptomyces avidinii), sequence (P22629 whole entry, looked up): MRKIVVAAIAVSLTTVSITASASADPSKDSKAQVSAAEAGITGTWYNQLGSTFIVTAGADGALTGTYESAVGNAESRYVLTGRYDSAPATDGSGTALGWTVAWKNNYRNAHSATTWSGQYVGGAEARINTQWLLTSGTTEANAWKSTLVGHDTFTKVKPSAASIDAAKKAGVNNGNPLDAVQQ
Assay [7] in a line: small-molecule binders of probe aInhba, primary screen, biochemical, small-molecule microarray, 635/667 nm fluorescence (AID 1148).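 Further: score merges 667nm spot fluorescence with signal-to-noise for antibody binding to printed compounds.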 To be noted: higher = more signal.
Assay [8] deals with Torsin-1A (Homo sapiens) (UniProt O14656). Description: torsin A binders from cell lysate, primary screen, small-molecule microarray, wild-type, 635/667 nm (AID 1149). To be noted: COS7 hTOR1A-WT lysate, 635 nm fluorescence, higher = more signal.
Torsin-1A (Homo sapiens), sequence (O14656 whole entry, looked up): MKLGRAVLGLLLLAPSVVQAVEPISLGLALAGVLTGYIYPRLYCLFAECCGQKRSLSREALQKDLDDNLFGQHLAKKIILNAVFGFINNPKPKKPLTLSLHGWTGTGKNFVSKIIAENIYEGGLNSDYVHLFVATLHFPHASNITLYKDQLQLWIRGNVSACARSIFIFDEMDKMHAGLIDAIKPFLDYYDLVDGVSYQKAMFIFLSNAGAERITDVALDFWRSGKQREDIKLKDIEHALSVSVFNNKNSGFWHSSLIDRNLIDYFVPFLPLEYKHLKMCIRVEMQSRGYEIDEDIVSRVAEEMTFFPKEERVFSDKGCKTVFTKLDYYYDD
Assay [9] has the same target. In words: small-molecule binders of mutant TOR1A in lysate, primary screen, cell lysate, small-molecule microarray, COS7 lysate, 635/667 nm fluorescence (AID 1150).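 Further: score pools 667 nm emission and signal to noise measuring lysate protein binding.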 To be noted: COS7 hTOR1A mutant lysate, 635 nm fluorescence, higher = more signal.
Assay [10] concerns Sonic hedgehog protein (Shh). In words: small-molecule binders of Shh protein, primary screen, biochemical, small-molecule microarray, 635/667 nm fluorescence (AID 1151).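 Further: Shh protein binding to compounds spotted on small-molecule microarray slides; score combines spot fluorescence intensity with signal-to-noise across triplicate slides.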 To be noted: small-molecule microarray binding, 635 nm fluorescence; higher = more signal.
A short description of assay [11]: E. coli DRC41 culture turbidity changes, primary screen, E. coli filamentation inducer project, strain DRC41, OD650, 48 h (AID 1152).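 Further: E. coli MC1000 strain DRC41 lacking acrAB efflux pump and sulA.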 To be noted: E. coli DRC41 (acrAB sulA), higher = more signal, called active from +8 up or from −8 down.
Assay [12] in a line: small-molecule binders of probe aLefty1, primary screen, biochemical, small-molecule microarray, 635/667 nm fluorescence (AID 1153).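 Further: score merges spot fluorescence with signal-to-noise ratio from the scanned slide images.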 To be noted: higher = more signal.
Assay [13] can be described thus: PSAC antagonists in infected red cells, primary screen, cell-based, P. falciparum Indochina, OD700, 1 h (AID 1154). To be noted: P. falciparum Indochina infected RBC osmotic lysis, higher = more signal, called active from +8 up or from −8 down.
The nature of assay [14]: PSAC antagonists in infected red cells, primary screen, cell-based, P. falciparum Indochina, OD700, 2 h (AID 1155).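 Further: lysis reports solute entry through the parasite surface anion channel PSAC; channel blockers reduce lysis of infected cells.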 To be noted: P. falciparum Indochina infected erythrocytes, osmotic lysis OD700; higher = more signal, called active from +8 up or from −8 down.
Assay [15] in a line: osmotic lysis modulators in infected erythrocytes, primary screen, PSAC antagonist project, cell-based, P. falciparum Indochina, OD700, 3 h (AID 1156). To be noted: higher = more signal, called active from +8 up or from −8 down.
A short description of assay [16]: PSAC antagonists in infected red cells, primary screen, cell-based, P. falciparum Indochina, OD700, 18 h (AID 1157). To be noted: P. falciparum Indochina infected erythrocytes, osmotic lysis OD700, 18 h; higher = more signal, called active from +8 up or from −8 down.
A short description of assay [17]: modulators of S6 phosphorylation in cells, primary screen, cell-based, A549, cytoblot, luminescence, serum-stimulated (AID 1158).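 Further: serum-stimulated A549 lung adenocarcinoma cells; signal is phosphorylated S6 detected by cytoblot immunostaining with HRP secondary.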 To be noted: A549 phospho-S6 cytoblot, 5 h, higher = more signal.
Assay [18] concerns the target NADPH oxidase 2 (Homo sapiens) (UniProt P04839). In words: NOX2-dependent H2O2 signal modulators, primary screen, NOX inhibitor project, cell-based, HEK293-NOX2, PMA-stimulated, Amplex Red fluorescence (AID 1159). Further: test concentration not given here. To be noted: 45 min, higher = more signal, called active from +8 up or from −8 down.
The target in assay [19] is NADPH oxidase 4 (Homo sapiens) (UniProt Q9NPH5). In words: NOX4-dependent H2O2 signal modulators, primary screen, NOX inhibitor project, cell-based, HEK293-NOX4, tetracycline-induced, Amplex Red fluorescence (AID 1160). To be noted: 45 min, higher = more signal, called active from +8 up or from −8 down.
NADPH oxidase 4 (Homo sapiens), sequence (Q9NPH5 whole entry, looked up): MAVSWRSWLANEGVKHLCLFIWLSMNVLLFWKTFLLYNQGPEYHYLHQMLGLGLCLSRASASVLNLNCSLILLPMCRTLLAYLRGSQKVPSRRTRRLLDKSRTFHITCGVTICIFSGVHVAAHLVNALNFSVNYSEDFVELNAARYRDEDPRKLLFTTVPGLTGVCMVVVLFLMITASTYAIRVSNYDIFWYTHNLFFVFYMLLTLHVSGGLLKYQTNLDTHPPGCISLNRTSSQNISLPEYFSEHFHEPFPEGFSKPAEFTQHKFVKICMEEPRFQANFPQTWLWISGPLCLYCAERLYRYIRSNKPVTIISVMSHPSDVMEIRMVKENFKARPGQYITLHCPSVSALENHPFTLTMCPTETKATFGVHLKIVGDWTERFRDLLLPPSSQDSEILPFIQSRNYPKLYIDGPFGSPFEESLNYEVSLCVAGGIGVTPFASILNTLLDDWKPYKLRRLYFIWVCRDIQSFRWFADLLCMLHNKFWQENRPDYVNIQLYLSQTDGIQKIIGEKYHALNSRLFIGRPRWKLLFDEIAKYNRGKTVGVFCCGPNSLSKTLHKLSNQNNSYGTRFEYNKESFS
Assay [20] concerns the target NADPH oxidase 5 (Homo sapiens) (UniProt Q96PH1). Description: NOX5-dependent H2O2 signal modulators, primary screen, NOX inhibitor project, cell-based, HEK293-NOX5, Amplex Red fluorescence (AID 1161). To be noted: HEK293-NOX5, ionomycin, 45 min, higher = more signal.

The source made the active and inactive calls. Unless noted, how the calls were made is not given here.

NADPH oxidase 2 (Homo sapiens), sequence (P04839 whole entry, looked up): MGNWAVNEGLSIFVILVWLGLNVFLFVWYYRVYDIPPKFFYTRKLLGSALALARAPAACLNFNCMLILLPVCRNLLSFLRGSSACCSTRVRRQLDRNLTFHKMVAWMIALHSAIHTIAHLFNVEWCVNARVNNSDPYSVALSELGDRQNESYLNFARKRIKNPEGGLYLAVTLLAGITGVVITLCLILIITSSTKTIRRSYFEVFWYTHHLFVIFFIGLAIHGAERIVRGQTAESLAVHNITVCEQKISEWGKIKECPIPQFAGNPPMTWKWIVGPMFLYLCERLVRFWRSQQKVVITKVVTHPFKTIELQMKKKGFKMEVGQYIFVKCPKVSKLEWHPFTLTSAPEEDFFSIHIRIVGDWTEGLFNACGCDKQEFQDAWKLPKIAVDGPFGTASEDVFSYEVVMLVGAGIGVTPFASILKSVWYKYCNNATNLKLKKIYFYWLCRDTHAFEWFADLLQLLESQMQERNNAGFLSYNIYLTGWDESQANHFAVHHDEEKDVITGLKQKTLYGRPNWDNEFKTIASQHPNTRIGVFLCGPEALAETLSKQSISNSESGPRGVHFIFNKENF
NADPH oxidase 5 (Homo sapiens), sequence (Q96PH1 whole entry, looked up): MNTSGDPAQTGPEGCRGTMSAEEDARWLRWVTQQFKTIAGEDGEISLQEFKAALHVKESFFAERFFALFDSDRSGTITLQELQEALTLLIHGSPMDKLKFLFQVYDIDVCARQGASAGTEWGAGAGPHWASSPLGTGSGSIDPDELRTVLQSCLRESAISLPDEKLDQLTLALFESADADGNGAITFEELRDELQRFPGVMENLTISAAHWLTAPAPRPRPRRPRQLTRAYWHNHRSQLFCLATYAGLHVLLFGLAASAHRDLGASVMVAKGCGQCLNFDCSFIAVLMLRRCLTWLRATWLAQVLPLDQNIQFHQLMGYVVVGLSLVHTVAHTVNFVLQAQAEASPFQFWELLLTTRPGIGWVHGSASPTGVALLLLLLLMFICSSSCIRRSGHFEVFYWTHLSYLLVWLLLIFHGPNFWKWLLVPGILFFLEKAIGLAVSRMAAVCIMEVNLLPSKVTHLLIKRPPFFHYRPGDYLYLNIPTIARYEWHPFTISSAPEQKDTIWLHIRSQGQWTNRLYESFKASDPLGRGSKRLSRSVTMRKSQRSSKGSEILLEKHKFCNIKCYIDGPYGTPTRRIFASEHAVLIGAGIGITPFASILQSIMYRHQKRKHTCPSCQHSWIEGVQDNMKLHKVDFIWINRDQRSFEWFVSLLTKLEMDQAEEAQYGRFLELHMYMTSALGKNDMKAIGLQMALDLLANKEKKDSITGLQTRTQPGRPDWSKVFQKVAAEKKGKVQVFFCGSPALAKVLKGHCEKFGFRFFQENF

Regarding `C[N+](C)(C)CCCCCCNC(=O)[C@@H]1C[C@@H]2C(=O)N3CCC[C@H]3C(=O)N2[C@@H]1c1ccc(O)cc1`, the composite z-score in assay [1] was 0.311; in assay [6], -0.31; in [7], -0.0762; in assay [8], 1.25; in assay [9] it was 1.15; in assay [10] it was 2.12. Further, in [12], the composite z-score is -0.021. Further, the z-score in [2] was 0.143 (inactive); in assay [3] it was -0.573 (inactive); in assay [4], -0.663 (inactive); in assay [5], -0.62 (inactive); in assay [11] it was 0.524 (inactive); in [13], 1.55 (inactive). Besides, the z-score is -0.15 (inactive) in assay [14]; -0.72 (inactive) in assay [15]; -0.117 (inactive) in [16]; -0.196 in assay [17]; -0.425 (inactive) in assay [18]; 0.375 (inactive) in [19]. Also, in [20], the z-score is -0.233.
For `CCOc1cc(C(O)C2C=CC3C(=O)NC(=O)C3N2Nc2ccc(Cl)cc2Cl)ccc1O` (stereo not given), the composite z-score in assay [1] was -0.0753; in assay [6], -0.431; in assay [7] it was 0.0427; in assay [8], -0.662; in assay [9], -0.141; in assay [10], -0.479. Further, the composite z-score in assay [12] is -0.101. Further, the z-score is 0.625 (inactive) in assay [2]; -0.542 (inactive) in [3]; 1 (inactive) in assay [4]; -0.323 (inactive) in [5]; -1.36 (inactive) in assay [11]; 0.588 (inactive) in assay [13]. Moreover, the z-score in assay [14] is 0.0352 (inactive); in assay [15], 0.0675 (inactive); in assay [16], 1.1 (inactive); in [17], -1.04; in assay [18] it was -1.26 (inactive); in assay [19], -1.88 (inactive). In addition, the z-score in assay [20] was -2.05.
For `O=C1NC(=O)C2C1C=CC(C(O)c1ccco1)N2Nc1ccc(Cl)cc1Cl` (stereo not given), the composite z-score in assay [1] is -0.118; in assay [6] it was 0.531; in assay [7] it was -0.0986; in assay [8] it was 0.148; in [9], 0.672; in assay [10], 0.576. In assay [12], the composite z-score was -0.0984. The z-score is -0.483 (inactive) in assay [2]; -0.315 (inactive) in [3]; 0.0501 (inactive) in assay [4]; 0.815 (inactive) in assay [5]; -2.27 (inactive) in [11]; 5.52 (inactive) in assay [13]. The z-score was 1.31 (inactive) in assay [14]; 0.331 (inactive) in assay [15]; 1.2 (inactive) in [16]; -0.992 in [17]; -0.767 (inactive) in assay [18]; -5.58 (inactive) in assay [19]. Moreover, the z-score in assay [20] is -4.22.
Regarding `O=C1O[C@@H](c2ccccc2)[C@@H](c2ccccc2)N2[C@@H](c3ccc(O)cc3)[C@]3(C(=O)Nc4ccc(C#CCCO)cc43)[C@@H](C(=O)N3CCN(c4ncccn4)CC3)[C@H]12`, the composite z-score in assay [1] was 0.409; in assay [6] it was -0.704; in [7], 0.0214; in assay [8], 0.591; in assay [9], 0.967; in [10], 2.21. This molecule registered a composite z-score in assay [12] of 0.348. Also, the z-score in assay [2] is -1.28 (inactive); in assay [3], -0.622 (inactive); in assay [4], -0.554 (inactive); in assay [5] it was -0.572 (inactive); in assay [11], 1.81 (inactive); in assay [13], 1.97 (inactive). The z-score was 1.01 (inactive) in assay [14]; -0.834 (inactive) in [15]; 0.516 (inactive) in assay [16]; -0.138 in [17]; 0.941 (inactive) in assay [18]; -0.341 (inactive) in assay [19]. This molecule displayed a z-score in assay [20] of 0.594.
